Records with an inconclusive call do not appear. Active and inactive are the calls of the source. Calls come from the whole dose curve; as a rule, active = well fitted inhibition curve with a large enough effect in the repeat runs; inconclusive = weak or mixed curves; inactive = no such curve, though single readings can be large or run the other way.
What follows are compounds tested against Cytochrome P450 2C19 (Homo sapiens) (UniProt P33261) (assay: Cytochrome P450 Family 2 Subfamily C Member 19 (CYP2C19) small molecule antagonists: luciferase reporter qHTS assay (AID 1671197; note: nearly all actives have a fitted effect of over 65% in size)). Settings: P450-Glo CYP2C19 enzyme, luciferin luminescence, 1 h; series mostly up to 115 µM.
Sequence of Cytochrome P450 2C19 (Homo sapiens) (P33261 whole entry, looked up): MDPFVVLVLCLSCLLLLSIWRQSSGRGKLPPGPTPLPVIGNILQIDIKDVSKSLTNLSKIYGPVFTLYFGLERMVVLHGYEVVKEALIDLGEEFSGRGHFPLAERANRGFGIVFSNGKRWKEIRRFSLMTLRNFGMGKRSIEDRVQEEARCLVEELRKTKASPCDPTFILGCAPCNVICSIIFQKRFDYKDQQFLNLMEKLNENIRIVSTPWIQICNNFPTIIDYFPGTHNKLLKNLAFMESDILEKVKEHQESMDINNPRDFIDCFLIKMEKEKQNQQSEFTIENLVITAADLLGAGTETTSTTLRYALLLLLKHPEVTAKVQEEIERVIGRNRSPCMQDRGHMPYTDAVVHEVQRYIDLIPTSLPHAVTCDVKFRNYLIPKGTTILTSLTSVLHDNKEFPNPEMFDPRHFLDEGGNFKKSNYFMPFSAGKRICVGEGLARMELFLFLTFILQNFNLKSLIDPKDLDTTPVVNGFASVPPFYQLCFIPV
Outline: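 Luminescent readout of CYP2C19 activity: luciferin product detected 20 min after adding detection reagent. Before that, compound and enzyme-substrate mix preincubated 10 min at room temperature; NADPH-regenerating system started a 1 h, 37C reaction. Ketoconazole as positive control.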
Potency is the fitted concentration of half-maximal effect.

Question: How did the Potency turn out when `O=C(Cl)c1c(Cl)cccc1Cl` was run?
Answer: 36 µM (active)

Question: For `O=C1Nc2cc(Cl)ccc2Oc2ccccc21`, which Potency is on record?
Answer: 15.5 µM (active)

Question: `CC(=O)[C@@]1(O)CC[C@H]2[C@@H]3C[C@H](C)C4=CC(=O)CC[C@]4(C)[C@H]3CC[C@@]21C` was tested. Which Potency did it give?
Answer: 1.95 µM (active)

Question: With `O=C(O)/C=C/c1cnc[nH]1` as the compound, how does the Potency read?
Answer: 79.8 µM (active)

Question: `O=C1c2cccc(O)c2C(=O)c2c(O)cc(CO)cc21` was tested. Which Potency did it give?
Answer: inactive

Question: With `CC(CN)CCCN` (centres undefined) as the compound, how does the Potency read?
Answer: inactive

Question: `CC(C)(C)c1cc(CCC(=O)OCC(COC(=O)CCc2cc(C(C)(C)C)c(O)c(C(C)(C)C)c2)(COC(=O)CCc2cc(C(C)(C)C)c(O)c(C(C)(C)C)c2)COC(=O)CCc2cc(C(C)(C)C)c(O)c(C(C)(C)C)c2)cc(C(C)(C)C)c1O` was tested. Which Potency did it give?
Answer: 33.8 µM (active)

Question: For `Cc1cccc(Oc2ccccc2)c1`, which Potency is on record?
Answer: 69.2 µM (active)

Question: For `CCCCCCCCCC=O`, which Potency is on record?
Answer: inactive

Question: With `CC(C)CCCC(C)CCO` (centres undefined) as the compound, how does the Potency read?
Answer: inactive

Question: `CCCC(C)C` was tested. Which Potency did it give?
Answer: 71.7 µM (active)

Question: `O=C=NC1CCC(CC2CCC(N=C=O)CC2)CC1` (centres undefined) was tested. Which Potency did it give?
Answer: 79.6 µM (active)

Question: Which Potency does the source give for `CCCCC(CC)(CO)CO` here?
Answer: 56.4 µM (active)

Question: For `CC(=O)N(CC(=O)N(C)C)c1ccccc1`, which Potency is on record?
Answer: inactive

Question: With `CCCCOC(=O)/C=C\C(=O)OCCCC` as the compound, how does the Potency read?
Answer: 3.28 µM (active)

Question: For `C1=Cc2ccccc2C1`, which Potency is on record?
Answer: 39.9 µM (active)

Question: Which Potency does the source give for `CCOc1ccc(NC(=O)CC(C)=O)cc1` here?
Answer: 56.4 µM (active)

Question: `Oc1ccc(C(O)CNCCCCCCNCC(O)c2ccc(O)c(O)c2)cc1O` (centres undefined) was tested. Which Potency did it give?
Answer: inactive

Question: Which Potency does the source give for `N#CCCNCCC#N` here?
Answer: inactive

Question: `O=C(c1ccccc1)c1ccc2n1CCC2C(=O)O` (centres undefined) was tested. Which Potency did it give?
Answer: inactive

Question: Which Potency does the source give for `CN(c1nccc(=O)[nH]1)C1CCN(c2nc3ccccc3n2Cc2ccc(F)cc2)CC1` here?
Answer: inactive

Question: How did the Potency turn out when `CCCCCCCCN(C)C` was run?
Answer: inactive

Question: Which Potency does the source give for `COC(Cc1ccccc1)OC` here?
Answer: inactive

Question: For `CC(=O)OCCc1ccccc1`, which Potency is on record?
Answer: inactive

Question: For `Cc1ccccc1N=Nc1ccc(N=Nc2c(O)ccc3ccccc23)c(C)c1`, which Potency is on record?
Answer: 34.7 µM (active)

Question: With `CC[C@@H]1C[C@H](N(Cc2cc(C(F)(F)F)cc(C(F)(F)F)c2)C(C)=O)c2cc(C(F)(F)F)ccc2N1C(=O)OC(C)C` as the compound, how does the Potency read?
Answer: inactive

Question: Which Potency does the source give for `COc1ccc(C(C)=O)cc1` here?
Answer: inactive

Question: Which Potency does the source give for `CCN(CC)C(C)CN1c2ccccc2Sc2ccccc21` (centres undefined) here?
Answer: 34.7 µM (active)

Question: For `C=C(C)C(=O)OCCN(C)C`, which Potency is on record?
Answer: 36 µM (active)
